# Experimental data taken from the supplement of paper PMC10646978.
# ± gives the standard deviation.
# How the values were obtained:
# Conditions in all cases: modulator concentration 10 µM
# [1] = tested on: RAW-Dual (murine macrophage reporter line); experiment: NF-kB reporter (SEAP) activity fold change vs agonist alone; higher = enhanced NF-kB activity
# In short: (§1)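 In 384-well plates holding 50 000 RAW-Dual murine macrophage reporter cells per well, compound at 10 μM final was pre-incubated for 1 hour at 37 °C, after which a PRR agonist was added overnight. Supernatant SEAP read with QUANTI-Blue at 620 nm absorbance reported NF-κB, and Lucia luciferase read with QUANTI-Luc luminescence reported IRF. Fold change values come from dividing each reporter signal by the mean of agonist-only control wells on the same plate, averaged over replicate plates with propagated errors.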
# [2] = tested on: RAW-Dual (murine macrophage reporter line); experiment: IRF reporter (Lucia luciferase) activity fold change vs agonist alone; higher = enhanced IRF activity
# In short: as §1
# [3] = tested on: RAW-Dual (murine macrophage reporter line); experiment: viability score (confluency relative to resting cells, overnight) (fraction); higher = more viable, active = viable (0.7 or more)
# In short: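 RAW-Dual macrophages in 384-well plates were incubated overnight with compound, final concentration 10 μM. Confluency images from IncuCyte were processed in IncuCyte software into two masks covering all imaged wells. The viability score is each well's confluency relative to resting cells, and a compound met the cutoff when both masks exceeded 70% of resting cells.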
# [4] = agonist: CpG ODN 1826 0.5 ug/mL
SMILES,"NF-kB reporter [1, 4]",NF-kB reporter ([1]; agonist: LPS 0.1 ug/mL),NF-kB reporter ([1]; agonist: MPLA […]),IRF reporter ([2]; agonist: 3'3'-cGAMP 10 ug/mL),IRF reporter ([2]; agonist: LPS 0.1 ug/mL),IRF reporter ([2]; agonist: MPLA […]),viability score [3]
O=C1C(=Cc2ccccc2)SC(=S)N1CO,0.546 ± 0.053,0.757 ± 0.058,0.725 ± 0.08,0.741 ± 0.073,1.03 ± 0.16,1.15 ± 0.32,0.968 (active)
O=C(c1cc(C(F)(F)F)cc(C(F)(F)F)c1)N1CCOCC1CO (stereo unspecified),0.94 ± 0.053,1.03 ± 0.12,0.869 ± 0.099,0.969 ± 0.072,1.04 ± 0.092,0.989 ± 0.38,0.999 (active)
Cl.Nc1ccn([C@@H]2O[C@H](CO)[C@@H](O)C2(F)F)c(=O)n1,1.3 ± 0.31,0.921 ± 0.05,1.29 ± 0.087,1.25 ± 0.063,1.51 ± 0.17,1.32 ± 0.21,0.173 (inactive)
O=C(NN=Cc1sc2ccccc2c1Cl)c1ccncc1,0.918 ± 0.08,1.02 ± 0.091,0.931 ± 0.058,0.808 ± 0.028,1.5 ± 0.14,1.14 ± 0.11,1.01 (active)
CN1CCC(=C2c3ccccc3CCn3c(C=O)cnc32)CC1,0.766 ± 0.11,1.24 ± 0.12,0.971 ± 0.1,0.875 ± 0.04,1.1 ± 0.14,0.943 ± 0.29,1 (active)
CC1(C)Cc2cccc(OCC(=O)NCc3ccccn3)c2O1,0.948 ± 0.064,1 ± 0.1,0.986 ± 0.045,0.896 ± 0.034,1.02 ± 0.048,0.906 ± 0.087,0.996 (active)
Cc1c(-c2ccccc2)oc2c(C(=O)OCCN3CCCCC3)cccc2c1=O.Cl,1.21 ± 0.31,1.01 ± 0.075,0.977 ± 0.067,0.883 ± 0.052,1.35 ± 0.22,1.35 ± 0.16,1.01 (active)
O=C(NCCNC(=O)c1ccccc1Cl)c1ccc(NC(=O)C2CC2)cc1,0.924 ± 0.04,1.01 ± 0.084,1.67 ± 0.56,1.02 ± 0.052,1.36 ± 0.25,1.69 ± 0.5,0.98 (active)
CC(=NOCON=C(C)c1ccc(F)cc1F)c1ccc(F)cc1F,0.843 ± 0.067,0.907 ± 0.062,0.974 ± 0.086,0.991 ± 0.05,1.39 ± 0.085,1.53 ± 0.15,1 (active)
Br.O=S(=O)(c1ccc(-c2csc(Nc3cccc4ccccc34)n2)cc1)N1CCOCC1,0.907 ± 0.077,1.01 ± 0.089,1 ± 0.061,0.769 ± 0.053,1.25 ± 0.08,1.12 ± 0.32,1 (active)
CC(=O)N(C=Cc1cc[n+](CCCS(=O)(=O)[O-])c2ccccc12)c1ccccc1,0.982 ± 0.1,1.05 ± 0.063,0.908 ± 0.094,1.01 ± 0.052,1.57 ± 0.16,1.25 ± 0.25,1.01 (active)
COc1ccc(S(=O)(=O)Nc2ccc(Oc3ccccc3)cc2)cc1,1.04 ± 0.18,1.02 ± 0.11,2.55 ± 1.5,0.972 ± 0.033,1.17 ± 0.13,1.21 ± 0.2,1.01 (active)
NC[C@@H]1O[C@H](O[C@@H]2[C@@H](CO)OC(O[C@@H]3[C@@H](O)[C@H](N)C[C@H](N)[C@H]3O[C@H]3O[C@H](CN)[C@@H](O)[C@H](O)[C@H]3N)[C@@H]2O)[C@H](N)[C@@H](O)[C@@H]1O.O=S(=O)(O)O (stereo partly specified),0.993 ± 0.074,1.01 ± 0.091,0.983 ± 0.025,0.908 ± 0.09,1.02 ± 0.081,1.11 ± 0.12,1 (active)
N#Cc1c(N=Cc2ccc(O)cc2)sc2c1CCCC2,0.688 ± 0.055,0.94 ± 0.069,0.979 ± 0.11,0.713 ± 0.049,1.17 ± 0.22,1.23 ± 0.24,0.997 (active)
CN(C)CCCN1c2ccccc2Sc2ccc(Cl)cc21.Cl,0.377 ± 0.029,0.997 ± 0.096,1.87 ± 0.041,1.07 ± 0.073,1.13 ± 0.1,1.37 ± 0.17,0.306 (inactive)
NC(=O)COc1ccc(Nc2nnc(-c3ccccc3)c3ccccc23)cc1,0.782 ± 0.083,0.806 ± 0.051,1.08 ± 0.093,0.747 ± 0.034,1.19 ± 0.069,1.23 ± 0.14,1.01 (active)
CC(=O)OC1(C(C)=O)CCC2C3CC(C)C4=CC(=O)CCC4(C)C3CCC21C (stereo unspecified),1.65 ± 0.4,1.36 ± 0.11,1.29 ± 0.089,0.937 ± 0.045,1.1 ± 0.13,1.23 ± 0.14,0.984 (active)
Cc1ccnc2c1NC(=O)c1cccnc1N2C1CC1,1.19 ± 0.26,1.2 ± 0.3,0.967 ± 0.067,0.88 ± 0.035,1.34 ± 0.36,1.29 ± 0.097,0.994 (active)
CCOC(=O)C1=C(C)NC(C)=C(C(=O)OC)C1c1ccc(Cl)cc1 (stereo unspecified),0.607 ± 0.14,0.448 ± 0.035,0.563 ± 0.062,1 ± 0.057,1.01 ± 0.1,1.26 ± 0.21,0.598 (inactive)
O=C(NN=Cc1ccc(O)c(O)c1)c1cc2ccccc2cc1O,0.35 ± 0.03,0.729 ± 0.075,0.589 ± 0.038,0.229 ± 0.017,0.909 ± 0.072,0.794 ± 0.18,0.997 (active)
CCOC(=O)CC(C)(O)P(=O)(OCC)OCC (stereo unspecified),1.01 ± 0.066,1.08 ± 0.068,0.955 ± 0.069,1.04 ± 0.035,1.44 ± 0.2,1.18 ± 0.12,1 (active)
Cc1ccc(-c2ncc(Cl)cc2-c2ccc(S(C)(=O)=O)cc2)cn1,1.03 ± 0.17,1.15 ± 0.33,0.973 ± 0.054,1.05 ± 0.038,1.29 ± 0.4,1.37 ± 0.1,1 (active)
COc1ccc(OC)c(Nc2nc(-c3c(C)nc4ccccn34)cs2)c1,1.35 ± 0.22,1.45 ± 0.12,1.58 ± 0.13,0.241 ± 0.0091,1.25 ± 0.22,1.53 ± 0.24,0.967 (active)
